Assay results: PubChem BioAssay (Tox21)
Records with an inconclusive call do not appear. Calls of active or inactive are those of the source. Unless noted, calls follow the shape of the dose curve; as a rule, active = well fitted curve in the direction sought with a large enough effect in the repeat runs; inconclusive = weak or mixed curves; inactive = no such curve, though single readings can be large; an effect the other way counts as inactive or inconclusive.

Legend:
[1] = qHTS assay to identify small molecule agonists of the vitamin D receptor (VDR) signaling pathway - cell viability counter screen (AID 743224); conditions: VDR-bla HEK293T viability, CellTiter-Glo luminescence, 16 h; series mostly up to 62.6 µM; also: nearly all actives have a fitted effect of over 50% in size
Summary of the method: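 Here cell health was gauged by luminescent ATP detection (CellTiter-Glo, 30 min RT) in VDR-bla cells that had been incubated with test compounds for 16 h at 37C and 5% CO2.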

[2] = qHTS assay to identify small molecule antagonists of the vitamin D receptor (VDR) signaling pathway - cell viability counter screen (AID 743225); conditions: VDR-bla HEK293T viability, CellTiter-Glo luminescence, 16 h; series mostly up to 61 µM; also: nearly all actives have a fitted effect of over 50% in size
Summary of the method: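 VDR-UAS-bla HEK 293T cells were plated and incubated 4 h at 37C, then dosed with compound plus 3 nM (final) 1-alpha,25-dihydroxyvitamin D3 for 16 h. After the 2 h beta-lactamase read, viability in the same wells was read as CellTiter-Glo luminescence after 30 min at room temperature.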

[3] = qHTS assay to identify small molecule agonists of the NFkB signaling pathway (AID 1159509; active = well fitted curve in the direction sought with a large enough effect in the signal ratio in the repeat runs, not every such curve was filed as active; the % refers to the signal ratio); conditions: NFkB-bla ME-180 cells, beta-lactamase FRET ratio, 5 h; series mostly up to 61 µM
Summary of the method: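 NFkB-bla ME-180 cells carry a beta-lactamase reporter under an NF-kB response element. They were plated overnight, then exposed to compounds for 5 h at 37 C. Read-out is LiveBLAzer FRET after 1.5 hr at room temperature (405 nm excitation; 460/530 nm emission).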

[4] = qHTS assay to identify small molecule agonists of the NFkB signaling pathway - cell viability counter screen (AID 1159515; calls by dose curve; also: nearly all actives have a fitted effect of over 55% in size); conditions: NFkB-bla ME-180 viability, CellTiter-Glo luminescence, 5 h; series mostly up to 61 µM
Summary of the method: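 5 hr compound treatment of NFkB-bla ME-180 cells (2,000/well, seeded overnight beforehand), followed by reporter substrate for 1.5 hr. CellTiter-Glo added afterward; luminescence after 30 min RT.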

[5] = qHTS assay to identify small molecule agonists of the endoplasmic reticulum stress response signaling pathway (AID 1159516; active = well fitted activation curve with a large enough effect in the signal ratio in the repeat runs, not every such curve was filed as active; the % refers to the signal ratio); conditions: ESRE-bla HeLa, ER stress beta-lactamase reporter, 5 h; series mostly up to 61 µM
Summary of the method: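 Reporter HeLa cells (ESRE-beta-lactamase) underwent 5 hr compound incubation at 37 C and 5% CO2 in quantitative HTS format. Detection followed 2 hr of FRET substrate loading at room temperature.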

[6] = qHTS assay to identify small molecule agonists of the endoplasmic reticulum stress response signaling pathway - cell viability counter screen (AID 1159517; calls by dose curve;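 also: HeLa cells carrying an ER stress response element beta-lactamase reporter; nearly all actives have a fitted effect of over 50% in size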); conditions: ESRE-bla HeLa viability, CellTiter-Glo luminescence, 5 h; series mostly up to 61 µM
Summary of the method: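 HeLa cells carrying an ESRE-driven beta-lactamase reporter receive compound for 5 hr at 37 C. Cell viability is then gauged with CellTiter-Glo by luminescence, 30 min at room temperature.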

[7] = target: Nuclear receptor ROR-gamma (Homo sapiens) (UniProt P51449); experiment: qHTS assay to identify small molecule antagonists of the retinoid-related orphan receptor gamma (ROR-gamma) signaling pathway (AID 1159521;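 also: CHO cells with doxycycline inducible ROR-gamma driving an RORE luciferase reporter; top concentration of the series differs between compounds; nearly all actives have a fitted effect of over 50% in size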); conditions: Tet-on RORgamma CHO cells, RORE-luciferase, 16 h; series mostly up to 92.4 µM
Summary of the method: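 Tet-on ROR-gamma CHO cells with ROR response element-luciferase reporter; compounds added 2 hr before 1 uM doxycycline induction, then 16 hr at 37 C. Antagonism scored as decreased ONE-Glo luminescence.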

[8] = qHTS assay to identify small molecule agonists of the AP-1 signaling pathway - cell viability counter screen (AID 1159525; calls by dose curve; also: nearly all actives have a fitted effect of over 55% in size); conditions: ME-180 AP-1-bla cells viability, ATP luminescence, 5 h; series mostly up to 76.8 µM
Summary of the method: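 Luminescent ATP readout (Cell Titer Glo, 30 min RT), normalised to DMSO and tetra n-octyl ammonium bromide controls. Cells were ME-180 AP-1-bla in 0.5% dialyzed FBS Opti-MEM, with a 5 h, 37 °C compound exposure.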

[9] = qHTS assay to identify small molecule agonists of the AP-1 signaling pathway (AID 1159526; calls by dose curve); conditions: ME-180 (cervical carcinoma) AP-1-bla reporter, beta-lactamase FRET ratio, 5 h; series mostly up to 76.8 µM
[10] = qHTS assay to identify small molecule antagonists of the retinoid-related orphan receptor gamma (ROR-gamma) signaling pathway - cell viability counter screen (AID 1159520); conditions: Tet-on RORgamma CHO cells viability, ATP luminescence, 16 h; series mostly up to 92.4 µM; also: nearly all actives have a fitted effect of over 50% in size
Summary of the method: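 Cytotoxicity was read from cellular ATP (CellTiter-Glo luminescence) after 16 hr at 37 C with 1 uM doxycycline induction. The inducer was added 2 hr after compound transfer to Tet-on ROR gamma CHO cells.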

[11] = qHTS assay to identify small molecule agonists of the RXR signaling pathway - cell viability counter screen (AID 1159529); conditions: RXR-alpha-bla HEK293T viability, CellTiter-Glo, 16 h; series mostly up to 76.8 µM; also: nearly all actives have a fitted effect of over 50% in size
Summary of the method: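 RXR-alpha-UAS-bla HEK 293T cells in medium with 2% charcoal-stripped FBS were pre-incubated 5 hr, then compound-treated 16 hr at 37 C. Viability was read by CellTiter-Glo luminescence in the same wells as the beta-lactamase assay, with tetraoctyl ammonium bromide as positive control.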

[12] = qHTS assay to identify small molecule antagonists of the retinoic acid receptor (RAR) signaling pathway (AID 1159552; also: nearly all actives have a fitted effect of over 50% in size); conditions: C3RL4 RARE luciferase reporter, retinol-stimulated, 6 h; series mostly up to 92.4 µM
Summary of the method: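 Retinol signaling pathway inhibitors screened in C3RL4 RARE-luciferase reporter cells seeded overnight at 37 C, then compounds added with 1 uM (final) retinol as pathway substrate. After 6 hr at 37 C, luciferase luminescence read after 30 min at room temperature.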

[13] = qHTS assay to identify small molecule antagonists of the retinoid acid receptor (RAR) signaling pathway - cell viability counter screen (AID 1159551); conditions: C3RL4 cells viability, ATP luminescence (CellTiter-Glo), 6 h; series mostly up to 92.4 µM; also: nearly all actives have a fitted effect of over 35% in size
Summary of the method: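 Seed C3RL4 cells; next day add compound, then retinol to 1 uM final; incubate 6 h at 37 C; add CellTiter-Glo; read luminescence after 30 min at RT.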

[14] = qHTS assay to identify small molecule agonists of the retinoic acid receptor (RAR) signaling pathway (AID 1159553); conditions: C3RL4 RARE luciferase reporter, agonist, 6 h; series mostly up to 73.3 µM
Summary of the method: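 Activation of retinol signaling was monitored via a RARE luciferase reporter in C3RL4 cells. After 6 hr compound treatment at 37 C, detection reagent was added for 30 min at room temperature before luminescence reading.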

Measured: Potency

CC(C)CCCCCCCOC(=O)c1ccc(C(=O)OCCCCCCCC(C)C)c(C(=O)OCCCCCCCC(C)C)c1
not listed: [10] | [11] | [12] | [13] | [14]
inactive: all other assays above

O=C(O)c1cc(C(=O)O)cc([N+](=O)[O-])c1
not listed: [7] | [13] | [14]
inactive: all other assays above

CO[C@@H]1[C@@H](O[C@@H]2O[C@H](C)[C@@H](O[C@H]3C[C@@](C)(O)[C@@H](O)[C@H](C)O3)[C@H](N(C)C)[C@H]2O)[C@@H](CC=O)C[C@@H](C)[C@@H](O[C@@H]2CC[C@H](N(C)C)[C@@H](C)O2)/C=C/C=C/C[C@@H](C)OC(=O)C[C@H]1OC(C)=O
not listed: [10] | [11]
inactive: all other assays above
